# Results published in PMC5540273 (PLoS ONE, 2017).
# Key:
# Conditions in all cases: concentration: 1 μM, replicates: in singlicate; n = 1
# MLK1 = test system: T1, MLK1
# T1 construct: gene MAP3K9
# MLK2 = test system: MLK2
# MLK3 = test system: MLK3
# MRCKA = test system: MRCKA
# MRCKB = test system: T2, MRCKB
# T2 construct: gene CDC42BPB
# MST1R = test system: MST1R
# MST1 = test system: T3, MST1
# T3 construct: gene STK4
# MST2 = test system: T4, MST2
# T4 construct: gene STK3
# MST3 = test system: T5, MST3
# T5 construct: gene STK24
# MST4 = test system: MST4
# 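Also: KINOMEscan kinase panel screen.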
Structure (SMILES),%Inh (MLK1) [%],%Inh (MLK2) [%],%Inh (MLK3) [%],%Inh (MRCKA) [%],%Inh (MRCKB) [%],%Inh (MST1R) [%],%Inh (MST1) [%],%Inh (MST2) [%],%Inh (MST3) [%],%Inh (MST4) [%]
COc1cc(Nc2nccc(N3CCC(NS(=O)(=O)c4ccc(NC(C)=O)cc4)CC3)n2)cc(OC)c1OC [GSK1379825],52,0,51,92.3,80,13,0,19,0,0
CN(c1ccc(F)c(NC(=O)c2cccc(OC(C)(C)C#N)c2Cl)c1)c1ccc2nc(NC(=O)C3CC3)sc2n1,0,4,0,0,0,5,0,0,0,0
CN1CCN(Cc2ccc(NC(=O)Nc3ccc(N(C)c4ccnc(Nc5ccc(CS(C)(=O)=O)cc5)n4)cc3)cc2)CC1.Cl [GW827654],14,24,0,15,30,92.7,61,99,68,83
O=C(Nc1n[nH]c2nc(-c3ccccc3O)ccc12)C1CC1 [SB-711880],0,0,0,4,0,10,0,16,0,20
COc1ccc(C)c(Nc2ccnc(Nc3ccc(-c4cnc[nH]4)cc3)n2)c1.Cl [GW784041],30,12,0,20,5,0,23,38,17,0
Cc1ccc(C)c(NC(=O)Nc2ccc(C)c(-c3ccc(C(=O)Nc4ccncc4)cc3)c2)c1 [GSK1398473],0,0,0,24,21,26,0,34,0,0
CCn1cnc2c(NCc3ccccc3)ncnc21 [SKF-96418],0,27,0,0,0,0,0,14,5,0
Fc1cc(Cl)ccc1Nc1ccnc2cc(-c3ccc(CN4CCOCC4)o3)ccc12 [GW560109],2,0,0,13,0,0,0,0,0,0
Nc1ncnc2scc(-c3ccc(NC(=O)Cc4cc(F)ccc4F)cc3)c12.O=C(O)C(F)(F)F [SB-731254-M],0,28,34,0,4,20,42,0,30,24
Nc1ncc(-c2cn[nH]c2)c2scc(-c3ccc4c(c3)CCN4C(=O)Cc3ccccc3)c12 [GSK2593067],16,0,32,0,0,27,99.4,14,0,20
c1ccc(Oc2ccc(Nc3ccnc4cc(-c5ccc(CN6CCCCC6)o5)ccc34)cc2)nc1 [GW567143],2,14,0,13,0,29,20,0,4,0
CC(C)(C)c1ccc(C(=O)Nc2cn3cc(-n4ccnc4)ccc3n2)cc1,18,0,0,28,0,28,7,3,0,0
Cc1ccc(NC(=O)c2ccc(Cl)c(Cl)c2)cc1-c1ccc(C(=O)Nc2ccncc2)cc1 [GSK1398460],7,16,20,25,32,31,8,0,6,0
CC(C)c1nc(-c2cccc(NS(=O)(=O)c3c(F)cccc3F)c2)c(-c2ccnc(Nc3ccc(N4CCOCC4)nc3)n2)s1.Cl [GSK1723980],89,34,73,18,0,17,0,0,13,16
COc1cccc(C2=C(Nc3cccc(O)c3)C(=O)NC2=O)c1 [SB-390771],21,0,4,18,0,0,13,12,0,7
N#Cc1cnc2cc(-c3cnc(CNCCN4CCOCC4)s3)ccc2c1Nc1ccc(Oc2ccccc2)cc1 [GW664114],78,17,83,9,0,86,20,12,34,18
